Experimental data reported in PubChem BioAssay (NCATS).
Where “and” joins values, the source holds several entries; their conditions need not be identical. Equal entries are not always repeated. Results filed as inconclusive are left out. A call without a number means that no potency is given here. Calls of active or inactive are those of the source. Unless noted, the call rests on the fitted dose curve.

How the values were obtained:
[1] = qHTS for Inhibitors of the Functional Ribonucleoprotein Complex (vRNP) of Lassa (LASV) Arenavirus: LASV Primary Screen - GLuc reporter signal (AID 1347082; calls by dose curve; tested in HEK293 reporter line; further: nearly all actives have a fitted effect of over 60% in size); settings: LASV minigenome vRNP, Gaussia luciferase reporter; series mostly up to 57.5 µM
[2] = qHTS for Inhibitors of the Functional Ribonucleoprotein Complex (vRNP) of Lassa (LASV) Arenavirus: Viability assay - alamar blue signal for LASV Primary Screen (AID 1347083; calls by dose curve; tested in HEK293 reporter line; further: nearly all actives have a fitted effect of over 80% in size); settings: cell viability, alamar blue fluorescence (LASV minigenome counter-screen); series mostly up to 57.5 µM
[3] = qHTS for Inhibitors of the Functional Ribonucleoprotein Complex (vRNP) of Lymphocytic Choriomeningitis Arenaviruses (LCMV): Viability assay - alamar blue signal for LCMV Primary Screen (AID 1347085; calls by dose curve; tested in HEK293 reporter line; further: nearly all actives have a fitted effect of over 80% in size); settings: alamar blue viability counter-screen, LCMV vRNP screen cells; series mostly up to 57.5 µM
[4] = target: Nucleoprotein (Lymphocytic choriomeningitis virus (strain Armstrong)) (UniProt P09992); assay: qHTS for Inhibitors of the Functional Ribonucleoprotein Complex (vRNP) of Lymphocytic Choriomeningitis Arenaviruses (LCMV): LCMV Primary Screen - GLuc reporter signal (AID 1347086); settings: LCMV minigenome vRNP cell assay, Gaussia luciferase reporter; series mostly up to 57.5 µM; further: nearly all actives have a fitted effect of over 70% in size
Sequence of Nucleoprotein (Lymphocytic choriomeningitis virus (strain Armstrong)) (P09992 whole entry, looked up): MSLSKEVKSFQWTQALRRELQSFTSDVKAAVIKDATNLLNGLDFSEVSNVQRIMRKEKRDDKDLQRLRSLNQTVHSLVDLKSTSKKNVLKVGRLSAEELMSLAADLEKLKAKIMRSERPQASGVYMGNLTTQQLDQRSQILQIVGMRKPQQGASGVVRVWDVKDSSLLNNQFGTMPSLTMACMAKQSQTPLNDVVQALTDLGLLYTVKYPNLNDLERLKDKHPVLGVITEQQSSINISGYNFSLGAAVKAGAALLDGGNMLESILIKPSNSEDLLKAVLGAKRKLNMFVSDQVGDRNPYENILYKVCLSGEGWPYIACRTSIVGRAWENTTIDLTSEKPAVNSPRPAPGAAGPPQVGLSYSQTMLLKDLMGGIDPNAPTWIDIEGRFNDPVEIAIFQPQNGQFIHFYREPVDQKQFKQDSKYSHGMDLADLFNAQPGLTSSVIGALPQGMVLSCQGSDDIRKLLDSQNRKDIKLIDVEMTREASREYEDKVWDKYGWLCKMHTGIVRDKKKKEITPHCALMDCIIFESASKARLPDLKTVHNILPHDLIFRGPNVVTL

[5] = qHTS of pediatric cancer cell lines to identify multiple opportunities for drug repurposing: Primary screen for TC32 cells (AID 1347089; active means well fitted curve in the direction sought with a large enough effect; an effect the other way counts as inactive or inconclusive; further: nearly all actives have a fitted effect of over 60% in size; further: potency means the concentration at half of the fitted maximal effect); settings: TC32 Ewing sarcoma viability, CellTiter-Glo luminescence, 48 h; series mostly up to 45.8 µM
Method in brief: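 Luminescent ATP read-out (CellTiter-Glo) of metabolically active TC32 cells after 48 h exposure. Concentration-response curves came from 11-point (MIPE, 0.78 nM–46 µM) or 8-point (NPC, 0.59 nM–46 µM) primary titrations; follow-up used 11 points.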

[6] = qHTS of pediatric cancer cell lines to identify multiple opportunities for drug repurposing: Primary screen for DAOY cells (AID 1347090; active means well fitted curve in the direction sought with a large enough effect; an effect the other way counts as inactive or inconclusive; further: nearly all actives have a fitted effect of over 55% in size; further: potency means the concentration at half of the fitted maximal effect); settings: DAOY medulloblastoma viability, CellTiter-Glo luminescence, 48 h; series mostly up to 46 µM
Method in brief: (§1)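 Viability measured as metabolically active cells via CellTiter-Glo luminescence following 48 hours of compound exposure, 11-point dilutions in confirmatory testing. 500-1,000 cells/well plated 5 hours before dosing; controls were DMSO and 2.3 µM bortezomib.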

[7] = qHTS of pediatric cancer cell lines to identify multiple opportunities for drug repurposing: Primary screen for SJ-GBM2 cells (AID 1347091; active means well fitted curve in the direction sought with a large enough effect; an effect the other way counts as inactive or inconclusive; further: potency means the concentration at half of the fitted maximal effect); settings: SJ-GBM2 viability, CellTiter-Glo luminescence, 48 h; series mostly up to 46 µM
Method in brief: as §1

[8] = qHTS of pediatric cancer cell lines to identify multiple opportunities for drug repurposing: Primary screen for A673 cells (AID 1347092; active means well fitted curve in the direction sought with a large enough effect; an effect the other way counts as inactive or inconclusive; further: nearly all actives have a fitted effect of over 45% in size; further: potency means the concentration at half of the fitted maximal effect); settings: A673 Ewing sarcoma viability, CellTiter-Glo ATP luminescence, 48 h; series mostly up to 46 µM
Method in brief: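 Cell viability of A673 measured by CellTiter-Glo ATP luminescence after 48 hours compound exposure. Dilution series spanned 0.78 nM to 46 µM (MIPE, 11-point) or 0.59 nM to 46 µM (NPC, 8-point); bortezomib 2.3 uM positive control.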

[9] = qHTS of pediatric cancer cell lines to identify multiple opportunities for drug repurposing: Primary screen for SK-N-MC cells (AID 1347093; active means well fitted curve in the direction sought with a large enough effect; an effect the other way counts as inactive or inconclusive; further: potency means the concentration at half of the fitted maximal effect); settings: SK-N-MC viability, CellTiter-Glo luminescence, 48 h; series mostly up to 46 µM
Method in brief: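 Metabolically active cells were quantified by ATP-dependent luminescence (CellTiter-Glo, 15 min at room temperature) following 48 h treatment. Cells had been plated at 500-1,000 per well and settled for 5 h beforehand.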

Structure (SMILES)	Potency [1]	Potency [2]	Potency [3]	Potency [4]	Potency [5]	Potency [6]	Potency [7]	Potency [8]	Potency [9]
CN(C)CCc1ccc(O)cc1	inactive	inactive	inactive	inactive	inactive	inactive	inactive	inactive	
CN(C)CCOC(C)(c1ccccc1)c1ccccn1 (stereo not given)	inactive	inactive	inactive	inactive					
CO[C@H]1C=CO[C@@]2(C)Oc3c(C)c(O)c4c(O)c(c(/C=N/N5CCN(C)CC5)c(O)c4c3C2=O)NC(=O)/C(C)=C\C=C[C@H](C)[C@H](O)[C@@H](C)[C@@H](O)[C@@H](C)[C@H](OC(C)=O)[C@@H]1C	inactive	inactive	inactive	inactive					
NCCC(O)(P(=O)(O)O)P(=O)(O)O	inactive	inactive	inactive	inactive					
CCOC(=O)Nc1ccc2c(c1)N(C(=O)CCN1CCOCC1)c1ccccc1S2	inactive	inactive	inactive	inactive					
Cn1cc[nH]c1=S	inactive	inactive	inactive	inactive					
COC(=O)[C@H]1[C@H]2C[C@@H]3c4[nH]c5cc(OC)ccc5c4CCN3C[C@H]2C[C@@H](OC(=O)c2cc(OC)c(OC)c(OC)c2)[C@@H]1OC	inactive	inactive	inactive	inactive					
Cc1ccc(-n2[nH]c(C)c(N=Nc3cccc(-c4cccc(C(=O)O)c4)c3O)c2=O)cc1C	inactive	inactive	inactive	inactive					
COC[C@@H](NC(C)=O)C(=O)NCc1ccccc1	inactive	inactive	inactive	inactive	inactive	inactive	inactive	inactive	
O=C1CCc2ccc(OCCCCN3CCN(c4cccc(Cl)c4Cl)CC3)cc2N1	inactive	inactive	inactive	inactive					
COc1nc(N)nc2c1ncn2[C@@H]1O[C@H](CO)[C@@H](O)[C@@H]1O	inactive	inactive	inactive	inactive					
NC(=O)c1cn(Cc2c(F)cccc2F)nn1	inactive	inactive	inactive	inactive					
CCN(C(C)=O)c1cccc(-c2ccnc3c(C#N)cnn23)c1	inactive	inactive	inactive	inactive	inactive	inactive	inactive	inactive	
C[C@](N)(Cc1ccc(O)c(O)c1)C(=O)O	inactive	inactive	inactive	inactive					
CC[C@@H](CO)NCCN[C@@H](CC)CO	inactive	inactive	inactive	inactive					
OCCOCCN1CCN(C(c2ccccc2)c2ccc(Cl)cc2)CC1 (stereo not given)	inactive	inactive	inactive	inactive					
O=C(O)COCCN1CCN(C(c2ccccc2)c2ccc(Cl)cc2)CC1 (stereo not given)	inactive	inactive	inactive	inactive					
CC(C)NC[C@@H](O)COc1ccc(CC(N)=O)cc1	inactive	inactive	inactive	inactive					
CC[C@@]1(c2ccccc2)NC(=O)N(C)C1=O	inactive	inactive	inactive	inactive					
CCCCCOC(=O)Nc1nc(=O)n([C@@H]2O[C@H](C)[C@@H](O)[C@H]2O)cc1F	inactive	inactive	inactive	inactive					
Cc1nc2n(c(=O)c1CCN1CCC(c3noc4cc(F)ccc34)CC1)CCC[C@H]2O	inactive	inactive	inactive	inactive					
CC1(C)NC(=O)N(c2ccc([N+](=O)[O-])c(C(F)(F)F)c2)C1=O	inactive	inactive	inactive	inactive					
CCn1cc(C(=O)O)c(=O)c2cc(F)c(N3CCNCC3)cc21	inactive	inactive	inactive	inactive					
COc1ccc(C(=O)c2c(C)n(CCN3CCOCC3)c3ccccc23)cc1	inactive	inactive	inactive	inactive	inactive	inactive	inactive	inactive	
Cc1[nH]cnc1CN1CCc2c(c3ccccc3n2C)C1=O	inactive	inactive	inactive	inactive					
COc1cc(C(C)=O)ccc1OCCCN1CCC(c2noc3cc(F)ccc23)CC1	inactive	inactive	inactive	inactive					

Structure (SMILES)	Potency [1]	Potency [2]	Potency [3]	Potency [4]	Potency [5]	Potency [6]	Potency [7]	Potency [8]	Potency [9]
Cc1nccn1CC1CCc2c(c3ccccc3n2C)C1=O (stereo not given)	inactive	inactive	inactive	inactive					
O=C(NC(O)C(Cl)(Cl)Cl)NC(O)C(Cl)(Cl)Cl (stereo not given)	inactive	inactive	inactive	inactive	inactive	inactive	inactive	inactive	
CC1NCCOC1c1ccccc1 (stereo not given)	inactive	inactive	inactive	inactive	inactive	inactive	inactive	inactive	
CC(C(=O)O)c1cccc(C(=O)c2ccccc2)c1 (stereo not given)	inactive	inactive	inactive	inactive					
N[C@@H](Cc1ccc(N(CCCl)CCCl)cc1)C(=O)O	inactive	inactive	inactive	inactive	20.8 µM (active)	16.8 µM (active) and 18.7 µM (active)	2.64 µM (active)	6.68 µM (active) and 5.9 µM (active)	
CCCc1nc2c(C)cc(-c3nc4ccccc4n3C)cc2n1Cc1ccc(-c2ccccc2C(=O)O)cc1	inactive	inactive	inactive	inactive					
C[C@@H](O)[C@H]1C(=O)N2C(C(=O)O)=C(S[C@@H]3CN[C@H](CNS(N)(=O)=O)C3)[C@H](C)[C@H]12	inactive	inactive	inactive	inactive					
CC(=O)Oc1ccccc1C(=O)Nc1ncc([N+](=O)[O-])s1	inactive	inactive	inactive	inactive					
COc1cc2nc(N3CCN(C(=O)C4COc5ccccc5O4)CC3)nc(N)c2cc1OC (stereo not given)	inactive	inactive	inactive	inactive					
COc1ccc2c(c1OC)CN1CCc3cc4c(cc3C1C2)OCO4 (stereo not given)	inactive	inactive	inactive	inactive	inactive	inactive	inactive		
OCCN1CCN(CCCN2c3ccccc3Sc3ccc(Cl)cc32)CC1	inactive	inactive	inactive	inactive					
CNC(=O)c1ccc(N2C(=S)N(c3ccc(C#N)c(C(F)(F)F)c3)C(=O)C23CCC3)cc1F	inactive	inactive	inactive			3.72 µM (active)	inactive	18.7 µM (active)	5.9 µM (active)
CN(CCOc1ccc(NS(C)(=O)=O)cc1)CCc1ccc(NS(C)(=O)=O)cc1	inactive	inactive		inactive					
CNS(=O)(=O)Cc1ccc2[nH]cc(CCN(C)C)c2c1	inactive	inactive		inactive					
NC12CC3CC(CC(C3)C1)C2	inactive		inactive	inactive					
C=C1CC[C@@]2(O)[C@H]3Cc4ccc(O)c5c4[C@@]2(CCN3CC2CC2)[C@H]1O5	inactive	inactive	inactive	inactive		inactive	inactive	inactive	inactive
Cc1ccc(-c2nc3ccc(C)cn3c2CC(=O)N(C)C)cc1	inactive	inactive	inactive	inactive		inactive	inactive	inactive	inactive
O=C(c1ccc(OCCN2CCCCC2)cc1)c1c(-c2ccc(O)cc2)sc2cc(O)ccc12	inactive		inactive						
C#C[C@]1(O)CC[C@H]2[C@@H]3CCC4=Cc5oncc5C[C@]4(C)[C@H]3CC[C@@]21C	inactive		inactive	inactive					
C=CCN1CC[C@]23c4c5ccc(O)c4O[C@H]2C(=O)CC[C@@]3(O)[C@H]1C5	inactive	inactive		inactive	inactive	inactive	inactive	inactive	
CC(C)(C)NC(=O)[C@H]1CC[C@H]2[C@@H]3CC[C@H]4NC(=O)C=C[C@]4(C)[C@H]3CC[C@]12C	inactive	inactive		inactive					
CN1C[C@H]2c3ccccc3Oc3ccc(Cl)cc3[C@@H]2C1	inactive	inactive		inactive					
CC12CC3CC(C)(C1)CC(N)(C3)C2	inactive		inactive	inactive					
CC(C)c1nc(CN(C)C(=O)N[C@H](C(=O)N[C@@H](Cc2ccccc2)C[C@H](O)[C@H](Cc2ccccc2)NC(=O)OCc2cncs2)C(C)C)cs1	inactive		inactive	inactive					
COC1=CC(=O)C[C@@H](C)[C@]12Oc1c(Cl)c(OC)cc(OC)c1C2=O	inactive		inactive						
COC(=O)C1=C(C)NC(C)=C(C(=O)OCC(C)C)C1c1ccccc1[N+](=O)[O-] (stereo not given)	inactive		inactive	inactive					
